Compounds with a hit are over-represented: about 4.8% of the library has one in this group of screens.
ATXN2 expr inh – reduces ATXN2 reporter expression in HEK-293 cells. HEK-293 ATXN2-luciferase reporter, luminescence, 24 h. Potency, µM (highest dose often 57 µM), without a hit: at the highest dose activity change, negative = inhibition, hits mostly inhibitors. 360,000 compounds, 0.72% hits. AID 1745845; note: potency is the fitted concentration of half-maximal effect; % is set by controls: 0 for no effect and ±100 for the full control effect; nearly all actives have a fitted effect of over 55% in size
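qHTS (up to 57 uM final) was run with 24 h compound exposure of reporter cells at 37 °C. Each well was multiplexed: SteadyGlo luminescence measured ATXN2-luciferase expression after a fluorogenic Gly-Phe-AFC viability readout (25 uM final).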
TGFb SMAD3 inh – inhibitors of TGF-b signaling; Potency, µM (top dose mostly 46.1 µM), without a hit: top-dose activity, negative = inhibition, usual class: inhibitors; 410,000 compounds, 1.2% hits; HepG2 CAGA-GFP TGF-b/SMAD3 reporter, GFP fluorescence, 18 h; TGF-beta stimulated, 500 pg/mL final; note: potency is the fitted concentration of half-maximal effect; % is set by controls: 0 for no effect and ±100 for the full control effect; nearly all actives have a fitted effect of over 65% in size
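GFP signal (ex488/em500-530) from TGF-beta-stimulated HEPG2 CAGA-GFP cells, 500 pg/mL final, 18 h at 37 degrees C in DMEM plus 1% FBS, normalized to unstimulated and DMSO-stimulated controls.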
D3 antag – antagonists of human D3 dopamine receptor; max response, negative = inhibition, %; AID 652054; D3R cells, DiscoveRx beta-arrestin luminescence, antagonist mode; active compounds read low; 360,000 compounds, 2.5% hits; P35462; in the data active = max response below about -50%; inconclusive = no clear call, values can overlap the other calls; note: % is set by controls: 0 for no effect and ±100 for the full control effect
Target sequence (P35462 whole entry, looked up): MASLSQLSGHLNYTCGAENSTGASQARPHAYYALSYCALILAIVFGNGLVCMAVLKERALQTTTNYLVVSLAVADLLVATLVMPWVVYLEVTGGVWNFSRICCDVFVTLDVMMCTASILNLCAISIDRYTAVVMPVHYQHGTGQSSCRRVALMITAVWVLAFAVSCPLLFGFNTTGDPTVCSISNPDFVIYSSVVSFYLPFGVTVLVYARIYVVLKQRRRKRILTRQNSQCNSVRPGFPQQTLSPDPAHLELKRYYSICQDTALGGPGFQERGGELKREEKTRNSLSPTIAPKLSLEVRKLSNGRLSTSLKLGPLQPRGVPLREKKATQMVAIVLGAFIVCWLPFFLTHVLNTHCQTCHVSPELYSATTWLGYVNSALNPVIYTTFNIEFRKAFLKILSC
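Cells expressing the human receptor were seeded at 1500 cells/well, incubated overnight at 37 degrees C in 5% CO2, then exposed to library compounds with dopamine controls for 90 minutes at 37 degrees C before luminescent detection.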
S2 tox – viability counter-screen for ATXN expression inhibitors; 400,000 compounds, 0.49% hits; S2 cells (HEK-293 line with an ATXN2-luciferase reporter) viability, CellTiter-Fluor protease fluorescence, 24 h; Potency, µM (series often up to 56.7 µM), most hits filed as cytotoxic; AID 651635; note: potency is the fitted concentration of half-maximal effect; nearly all actives have a fitted effect of over 40% in size
DRD3 agonist – activates the human D3 dopamine receptor. 410,000 compounds, 0.58% hits. P35462. D3R DiscoveRx beta-arrestin cells, luminescence, 90 min. max activation, %; in the data active = max activation above about 30%; note: 0% is about no effect
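Agonist mode: compounds and dopamine controls were applied to plated cells for 90 min at 37 degrees C after an overnight attachment at 1500 cells/well. Luminescent read-out followed 30 - 60 minutes at room temperature with DiscoveRx detection reagent.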
HepG2 tox-1 – HepG2 cytotoxicity, counter-screen for TGF-b inhibitors. HepG2 CAGA-GFP viability, ATP luminescence, 18 h. Potency, µM (top dose mostly 46.1 µM), for inactives: top-dose activity change, negative = cytotoxicity, actives largely listed as cytotoxic. 410,000 compounds, 0.76% hits. AID 588856; note: potency is the fitted concentration of half-maximal effect
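CellTiter-Glo luminescence gave cytotoxicity after 18 hours at 37 degrees C. The cells were HepG2 CAGA-GFP in 1% FBS DMEM, stimulated with 500 pg/mL TGF-beta after compound addition. %Activity was normalised to no-cell wells (complete cell-killing) and DMSO (no toxicity), and curves were fitted and classified.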
TGFb CAGA inh – confirmation of TGF-b signaling inhibitors in HepG2 reporter cells | shares compounds with TGFb SMAD3 inh | HepG2 CAGA-GFP TGF-b reporter, GFP fluorescence, 18 h; cells stimulated with TGF-beta, 500 pg/mL | Potency, µM (highest dose often 46.1 µM), for inactives: at the top dose activity, negative = inhibition, usual class: inhibitors | 1,600 compounds, 63% hits | AID 720534; note: potency is the fitted concentration of half-maximal effect; % is set by controls: 0 for no effect and ±100 for the full control effect; nearly all actives have a fitted effect of over 65% in size
HepG2 tox-2 – HepG2 cytotoxicity, TGF-b inhibitor counterscreen; AID 720535; 1,600 compounds, 27% hits; Potency, µM (top dose mostly 46.1 µM), inactives show at the highest dose activity, negative = cytotoxicity, usual class: inhibitors; shares compounds with TGFb SMAD3 inh; HepG2 CAGA-GFP viability, ATP luminescence, 18 h; cells stimulated with TGF-beta, 500 pg/mL; note: potency is the fitted concentration of half-maximal effect; % is set by controls: 0 for no effect and ±100 for the full control effect; nearly all actives have a fitted effect of over 70% in size
TGFb CCL64 inh – orthogonal confirmation of TGF-b inhibitors in CCL64 cells; CCL64 CAGA-GFP reporter, TGF-b stimulated, GFP fluorescence, 18 h; Potency, µM (series often up to 46.1 µM), for the others: at the top dose activity, negative = inhibition, actives largely listed as inhibitors; shares compounds with TGFb SMAD3 inh; 1,600 compounds, 41% hits; note: potency is the fitted concentration of half-maximal effect; nearly all actives have a fitted effect of over 65% in size
COP TGFb inh – TGF-b inhibition validated with COP promoter; shares compounds with TGFb SMAD3 inh; HepG2 COP-GFP TGF-b reporter, GFP fluorescence, 18 h; cells stimulated by added recombinant TGF-beta; Potency, µM (top dose mostly 46.1 µM), for inactives: at the highest dose activity, negative = inhibition, usual class: inhibitors; 1,600 compounds, 3% hits; AID 720537; note: potency is the fitted concentration of half-maximal effect; nearly all actives have a fitted effect of over 70% in size
* hit, by the source's call; i = inactive; ? = inconclusive; / = no result shown; ! = a repeat was not active; [ ] = remark or other dose. Unless noted, calls come from the whole dose curve; as a rule, active = well fitted curve in the direction sought with a large enough effect; inconclusive = small, poorly fitted or top-dose-only effect, or another doubt; inactive = no such curve, though single readings can be large; an effect the other way counts as inactive or inconclusive.

SMILES	ATXN2 expr inh	TGFb SMAD3 inh	D3 antag	S2 tox	DRD3 agonist	HepG2 tox-1	TGFb CAGA inh	HepG2 tox-2	TGFb CCL64 inh	COP TGFb inh
COc1cc(OC)cc(-c2c(-c3cccs3)c3cc(-c4cnc(OC)nc4)ccc3n2C)c1	0%	?	-11	i	-8	-16%	?	-3%	-11%	-18%
Cc1ccc(-c2nc(CCNC(=O)C(=O)Nc3ccc(C)c(Cl)c3)cs2)cc1	/	-4%	/	/	3	0%	/	/	/	/
COc1ccc(-n2c(SCc3ccccc3F)nc3c([nH]c4ccccc43)c2=O)cc1	1%	19%	/	i	-6	-20%	/	/	/	/
CCOc1c(Cl)cc(CNc2ccc3[nH]c(=O)[nH]c3c2)cc1OC	-28%	3%	/	?	-1	-12%	/	/	/	/
CCC1CN(CC(=O)NC(C)c2cn(C)nc2C)Cc2cc(OC)ccc2O1 (configuration not stated)	/	/	/	i	/	/	/	/	/	/
Cc1ccc(S(=O)(=O)N2CCCCC2)cc1C(=O)OC1CCCCC1=O (configuration not stated)	9%	?	-1	i	-21	-14%	?	7%	12%	0%
NC(=O)c1oc2ccccc2c1NC(=O)c1ccc([N+](=O)[O-])o1	?	7.1µM*	2	?	9	-31%	4.6µM*	23µM*	?	51%
CCOC(=O)c1ccc(NC(=O)c2nc(S(=O)(=O)Cc3ccccc3)ncc2Cl)cc1	?	3.5µM*	?	20µM*	-37	6.3µM*!	4.6µM*	6.5µM*	2.3µM*	13µM*
Cc1ccc(SC2=C(N(C)C)C(=O)c3ccccc3C2=O)cc1	?	10µM*	0	?	-7	-50%	?	-21%	21µM*	43%
O=C(O)[C@H](O)[C@@H](O)[C@H](O)[C@H](O)CO	/	/	/	/	1	/	/	/	/	/
Nc1cc2nn(-c3ccccc3)nc2cc1Cl	63%[11.3 µM]	2.2µM*	4	i	-10	-45%	3.3µM*	1.8µM*	16%	69%
CCOc1ccc(C2=Nn3c(nnc3-c3ccccc3OC)SC2)cc1	-19%	10µM*	?	i	-3	-23%	0.23µM*	-8%	0.46µM*	-6%
CCOC(=O)C1=C(CC)Nc2ccccc2N=C1NC(=O)Nc1ccc(Cl)c(Cl)c1	?	7.1µM*	38	?	9	-36%	18µM*	?	6.5µM*	81%
CCOc1cc(/C=C2\COc3ccccc3C2=O)cc(Br)c1OCC(=O)N(C)C	22µM*	3.5µM*	?	/	-5	13µM*	16µM*	?	15µM*	?
O=C(NC(=S)Nc1ccc([N+](=O)[O-])cc1O)C1CCCCC1	3%	11µM*	-29	i	-6	-36%	16µM*	?	19%	28%
Cc1ccc(NC(=S)NCCSc2ccc(Cl)cc2)cc1	-21%	?	-13	i	-6	-12%	/	/	/	/
CCC1CN(C(=O)N2CCC(C(=O)NCCc3ccc(OC)cc3OC)CC2)c2cc(C)ccc2O1 (configuration not stated)	/	?	/	/	-1	-22%	/	/	/	/
CCN(C[C@H]1N[C@@](Cc2ccccc2)(C(=O)OC)[C@H]2C(=O)N(Cc3ccccc3)C(=O)[C@@H]12)C(=O)Nc1ccc(Cl)cc1	-16%	13µM*	-27	?	0	-17%	7.3µM*	-28%	12µM*	25%
O=C(Nc1cccc(-c2csc(Nc3ccc(Cl)cc3)n2)c1)c1cc([N+](=O)[O-])cc(C(F)(F)F)c1	-15%	20µM*	-24	/	18	-22%	8.2µM*	?	5.8µM*	45%
CCC(=O)NC(Nc1sc2c(c1C(=O)OC)CCC2)C(Cl)(Cl)Cl (configuration not stated)	-17%	11µM*	3	i	12	9%	21µM*	-10%	?	-27%
O=C(O)CCCCCC(=O)NN=C1CCCC1	-10%	/	/	/	/	/	/	/	/	/
CCOc1ccc(NCc2nc3ccccc3n2CCOc2ccccc2)cc1	-15%	20µM*	-1	?	-6	-23%	15µM*	-29%	-19%	13%
Cc1ccc(OCCCC(=O)Nc2ccc(Cl)c(S(=O)(=O)N3CCOCC3)c2)cc1	-35%	8.9µM*	9	i	1	-27%	?	?	3%	1%
COc1ccc(C(=O)CSc2cc(C)nc(SCC(=O)c3ccc(C)cc3)n2)cc1	-4%	?	6	i	8	-2%	?	0%	0%	0%
COc1ccc2c(c1)sc1nc(-c3ccccc3)cn12	?	10µM*	0	i	-5	-69%	?	?	15µM*	-15%
O=C(COc1cccc2ccccc12)Nc1ccc(Cl)cc1C(=O)O	57%	11µM*	-9	i	-2	-17%	16µM*	8.2µM*	?	55%

Assay outcomes (PubChem BioAssay)
